Experimental data: the supplement of paper PMC6124720
Unmarked numbers belong to inactive results.

tested on: Pseudogymnoascus destructans 20631-21; experiment: growth activity index (DuctApe, 0 = no growth, 9 = maximal growth) (index 0-9); higher = more fungal growth (less inhibition), active = 0 or less; extreme values may be limits of the assay; conditions: concentration level (1-4, increasing; Biolog proprietary): 1; temperature: 13 °C; YPD
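Further: biolog Phenotype Microarray plates PM21–25, OD595 followed daily over 11 days, growth curves converted to index, mean of two independent experiments.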

Row | SMILES | growth activity index
1 | O=C(O)/C=C/c1ccccc1 [Cinnamic acid] (Biolog plate: PM25) | 5
2 | Cn1c(=O)c2c(ncn2C)n(C)c1=O [Caffeine] (Biolog plate: PM22) | 5
3 | [I-].[K+] [Potassium iodide] (Biolog plate: PM22) | 0 (active)
4 | O=c1cn[nH]c(=O)[nH]1 [6-Azauracil] (Biolog plate: PM24) | 4.67
5 | CC(CN1c2ccccc2Sc2ccccc21)N(C)C (configuration not stated) [Promethazine] (Biolog plate: PM21) | 4.75
6 | O=C([O-])c1ccccc1O.[Na+] [Sodium Salicylate] (Biolog plate: PM25) | 4.67
7 | CN1CCN(CCCN2c3ccccc3Sc3ccc(C(F)(F)F)cc32)CC1 [Trifluoperazine] (Biolog plate: PM21) | 0 (active)
8 | NC(CO)C(=O)NO (racemic) [DL-Serine hydroxamate] (Biolog plate: PM22) | 4.33
9 | NC(N)=NCCC[C@H](N)C(=O)NO [L-Arginine hydroxamate] (Biolog plate: PM22) | 5.67
10 | NC(N)=O [Urea hydrogen peroxide] (Biolog plate: PM22) | 4.67
11 | CCCCCCCCCCCC[N+](C)(C)CCOc1ccccc1 [Domiphen bromide] (Biolog plate: PM21) | 4
12 | C[C@@H]1[C@H](O)[C@@H](C)/C=C/C=C/C=C/C=C/C=C/C=C/C=C/[C@H](O[C@@H]2O[C@H](C)[C@@H](O)[C@H](N)[C@@H]2O)C[C@@H]2O[C@](O)(C[C@@H](O)C[C@@H](O)[C@H](O)CC[C@@H](O)C[C@@H](O)CC(=O)O[C@H]1C)C[C@H](O)[C@H]2C(=O)O [Amphotericin B] (Biolog plate: PM24) | 0 (active)
